Assays:
Conditions in all cases: concentration: 1 μM, replicates: in singlicate; n = 1
CDC2L2 = system: CDC2L2
CDC2L5 = system: T1, CDC2L5
T1 construct: gene CDK13

CDK11 = system: T2, CDK11
T2 construct: gene CDK19

CDK2 = system: CDK2
CDK3 = system: CDK3
CDK4-cyclinD1 = system: CDK4-cyclinD1
CDK4-cyclinD3 = system: CDK4-cyclinD3
CDK4 = system: CDK4
CDK5 = system: CDK5
CDK7 = system: CDK7
CDK8 = system: CDK8
CDK9 = system: CDK9
CDKL1 = system: CDKL1
CDKL2 = system: CDKL2
CDKL3 = system: CDKL3
CDKL5 = system: CDKL5
CHEK1 = system: CHEK1
CHEK2 = system: CHEK2
CIT = system: CIT
CLK1 = system: CLK1
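Note: KINOMEscan kinase panel screen.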

Row | Compound | %Inh (CDC2L2) | %Inh (CDC2L5) | %Inh (CDK11) | %Inh (CDK2) | %Inh (CDK3) | %Inh (CDK4-cyclinD1) | %Inh (CDK4-cyclinD3) | %Inh (CDK4) | %Inh (CDK5) | %Inh (CDK7) | %Inh (CDK8) | %Inh (CDK9) | %Inh (CDKL1) | %Inh (CDKL2) | %Inh (CDKL3) | %Inh (CDKL5) | %Inh (CHEK1) | %Inh (CHEK2) | %Inh (CIT) | %Inh (CLK1)
1 | Fc1cc(Cl)ccc1Nc1ccnc2cc(-c3ccc(CN4CCSCC4)o3)ccc12 [GW560106] | 0% | 0% | 1% | 0% | 0% | 35% | 0% | 53% | 0% | 0% | 53% | 0% | 100% | 8% | 0% | 0% | 0% | 79% | 29% | 8%
2 | NCCC(NC(=O)c1cc(Br)c(-c2ccnc3[nH]ccc23)s1)c1ccccc1.O=C(O)C(F)(F)F.O=C(O)C(F)(F)F (centres unmarked) [GSK1307810] | 6% | 0% | 58% | 0% | 6% | 38% | 0% | 27% | 0% | 47% | 100% | 35% | 2% | 0% | 0% | 0% | 0% | 41% | 98.5% | 41%
3 | CN(c1ccc(F)c(NC(=O)c2cccc(OC(C)(C)C#N)c2Cl)c1)c1ccc2nc(NC(=O)C3CC3)sc2n1 | 0% | 0% | 0% | 0% | 1% | 4% | 7% | 12% | 0% | 24% | 2% | 0% | 0% | 27% | 0% | 0% | 0% | 13% | 93.7% | 0%
4 | CN1CCN(Cc2ccc(NC(=O)Nc3ccc(N(C)c4ccnc(Nc5ccc(CS(C)(=O)=O)cc5)n4)cc3)cc2)CC1.Cl [GW827654] | 38% | 99.8% | 60% | 16% | 0% | 50% | 97.8% | 65% | 58% | 53% | 60% | 50% | 71% | 99.8% | 99.6% | 0% | 0% | 78% | 23% | 42%
5 | CN(C)CCOc1ccc(-c2cc(-c3ccc(Cl)c(O)c3)c(-c3ccncc3)[nH]2)cc1.Cl.Cl [SB-684387] | 14% | 0% | 6% | 0% | 0% | 9% | 15% | 39% | 0% | 21% | 38% | 18% | 28% | 39% | 0% | 0% | 7% | 33% | 90.8% | 32%
6 | CN(c1ccc(NC(=O)Nc2cccc(Cl)c2)cc1)c1ccnc(N)n1.Cl [GW830707] | 12% | 43% | 77% | 9% | 0% | 57% | 0% | 4% | 5% | 24% | 85% | 0% | 0% | 39% | 0% | 0% | 0% | 7% | 9% | 0%
7 | Cc1ccc(NC(=O)c2cccc(N3CCCCC3)c2)cc1-c1ccc(C(=O)NCC2CC2)cc1 [GSK1917008] | 8% | 0% | 8% | 2% | 8% | 0% | 1% | 0% | 2% | 0% | 10% | 0% | 7% | 16% | 0% | 7% | 100% | 0% | 86% | 22%
8 | Cn1cc(-c2ccc3c(c2)CCN3C(=O)Cc2cc(F)cc(C(F)(F)F)c2)c2c(N)ncnc21 [GSK2635225] | 24% | 0% | 95.2% | 6% | 4% | 0% | 0% | 32% | 0% | 11% | 91.8% | 7% | 11% | 24% | 0% | 0% | 8% | 0% | 28% | 11%
9 | Cc1ccc(O)cc1Nc1ccnc2ccc(C(C)(C)C)cc12 [GW856805] | 15% | 36% | 21% | 7% | 0% | 12% | 24% | 25% | 0% | 42% | 0% | 12% | 24% | 0% | 17% | 10% | 9% | 3% | 25% | 0%
10 | O=C1NC(=O)C(c2ccccc2Cl)=C1Nc1cccc(Cl)c1 [SB-342409] | 13% | 0% | 0% | 1% | 14% | 7% | 33% | 0% | 0% | 42% | 0% | 0% | 16% | 11% | 0% | 0% | 7% | 0% | 7% | 54%
11 | CNc1nccc(-c2ccc3c(N)n[nH]c3c2)n1 [GSK2206003] | 17% | 0% | 0% | 23% | 19% | 7% | 0% | 31% | 0% | 23% | 32% | 11% | 18% | 17% | 0% | 0% | 0% | 51% | 86% | 97.1%
12 | CC(C)c1nc(-c2ccc(F)c(NS(=O)(=O)c3c(F)cccc3F)c2)c(-c2ccnc(Nc3ccc(N4CCOCC4)nc3)n2)s1 [GSK1804250] | 0% | 0% | 2% | 95.5% | 35% | 26% | 0% | 87% | 51% | 10% | 28% | 1% | 22% | 99.3% | 0% | 88% | 0% | 49% | 81% | 7%
13 | Cc1cc(-c2c(-c3ccc(F)cc3)ncn2CCCN2CCOCC2)nc(N)n1 [SB-222517] | 8% | 0% | 22% | 0% | 18% | 0% | 0% | 24% | 14% | 11% | 0% | 0% | 30% | 0% | 35% | 7% | 0% | 0% | 2% | 0%
14 | CC(=O)Nc1cn2nc(Oc3cccc(NC(=O)c4cccc(C(F)(F)F)c4)c3)ccc2n1 | 14% | 0% | 29% | 2% | 24% | 0% | 0% | 0% | 0% | 0% | 70% | 0% | 48% | 44% | 6% | 0% | 0% | 0% | 99.8% | 5%
15 | CCNc1nccc(-c2c(-c3ccc(F)cc3)ncn2C2CCN(C)CC2)n1 | 16% | 0% | 19% | 0% | 0% | 0% | 0% | 0% | 0% | 0% | 0% | 0% | 30% | 0% | 0% | 0% | 7% | 0% | 30% | 35%
16 | N#CC1(c2cccc(C(=O)Nc3cccc(Oc4ccc5nc(NC(=O)C6CC6)sc5n4)c3)c2)CC1 | 0% | 6% | 24% | 0% | 0% | 15% | 1% | 0% | 0% | 12% | 35% | 0% | 14% | 95.8% | 79% | 0% | 0% | 0% | 94.2% | 8%

Reference: paper PMC5540273 (PLoS ONE, 2017)
